The target of assay [1] is Glucocorticoid receptor (Homo sapiens) (UniProt P04150). Description: qHTS assay for small molecule agonists of glucocorticoid receptor signaling (AID 588532; active means well fitted curve in the direction sought with a large enough effect in the signal ratio, with a control signal flat; the % refers to the signal ratio;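 further: 100% = dexamethasone at 0.1 µM and 0% = DMSO only wells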). Conditions: HeLa MMTV-bla, beta-lactamase ratio, agonist, 18 h; stronger effect = higher value; percent of dexamethasone control, DMSO zero. A digest of the protocol: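 Quantitative HTS using CellSensor MMTV-bla HeLa cells in charcoal/dextran-treated serum; compounds tested up to 92 uM. After 18 h at 37 C, CCF4 dye reported reporter induction.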
Glucocorticoid receptor (Homo sapiens), sequence (P04150 whole entry, looked up): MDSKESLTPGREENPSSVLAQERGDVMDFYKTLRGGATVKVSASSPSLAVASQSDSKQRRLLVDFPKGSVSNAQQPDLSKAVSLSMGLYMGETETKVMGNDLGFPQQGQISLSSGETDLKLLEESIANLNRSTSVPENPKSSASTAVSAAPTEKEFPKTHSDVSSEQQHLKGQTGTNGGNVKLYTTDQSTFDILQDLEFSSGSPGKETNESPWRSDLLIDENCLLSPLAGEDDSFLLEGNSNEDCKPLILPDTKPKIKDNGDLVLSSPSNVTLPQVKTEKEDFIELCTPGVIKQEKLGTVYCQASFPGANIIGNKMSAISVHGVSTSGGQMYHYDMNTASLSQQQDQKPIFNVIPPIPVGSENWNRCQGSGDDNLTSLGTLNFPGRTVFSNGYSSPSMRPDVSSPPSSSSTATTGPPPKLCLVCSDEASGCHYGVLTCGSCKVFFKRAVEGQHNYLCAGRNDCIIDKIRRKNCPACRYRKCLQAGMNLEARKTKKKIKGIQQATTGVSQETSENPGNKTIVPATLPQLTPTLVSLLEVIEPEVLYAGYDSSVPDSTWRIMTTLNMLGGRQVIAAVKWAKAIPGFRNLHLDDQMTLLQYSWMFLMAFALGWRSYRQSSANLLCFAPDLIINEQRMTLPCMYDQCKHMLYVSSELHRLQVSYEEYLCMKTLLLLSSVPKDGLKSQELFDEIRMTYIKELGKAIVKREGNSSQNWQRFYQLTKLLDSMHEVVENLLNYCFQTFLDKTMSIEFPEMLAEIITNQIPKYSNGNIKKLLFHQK
A general note: qHTS replaces the single test concentration by a dilution series.

For assay [2] the target is unchanged. Description: qHTS assay for small molecule antagonists of glucocorticoid receptor signaling (AID 588533; active means well fitted inhibition curve with a large enough effect in the signal ratio, with a control signal flat, not every such curve was filed as active; the % refers to the signal ratio;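 further: cells stimulated with 2 nM dexamethasone as agonist; on the % scale 0 is the no-effect control and ±100 the full control effect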). The method, boiled down: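 Antagonist-mode qHTS: compound titrations added to GRE-bla HeLa cells, then dexamethasone 2 nM final; 18 h, 37 C. CCF4 FRET fluorescence normalized to dexamethasone and DMSO; IC50 from Hill fit.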
The target in assay [3] is Peroxisome proliferator-activated receptor gamma (Homo sapiens) (UniProt P37231). Description: qHTS assay for small molecule agonists of peroxisome proliferator-activated receptor gamma signaling (AID 588536; active means well fitted curve in the direction sought with a large enough effect in the signal ratio, with a control signal flat, not every such curve was filed as active; the % refers to the signal ratio). A digest of the protocol: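 Using GeneBLAzer HEK293 cells, response was quantified by CCF4 fluorescence and normalized between basal DMSO (0%) and rosiglitazone 2 uM (100%); curves yielded half-maximal stimulation concentration and efficacy.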
Peroxisome proliferator-activated receptor gamma (Homo sapiens), sequence (P37231 whole entry, looked up): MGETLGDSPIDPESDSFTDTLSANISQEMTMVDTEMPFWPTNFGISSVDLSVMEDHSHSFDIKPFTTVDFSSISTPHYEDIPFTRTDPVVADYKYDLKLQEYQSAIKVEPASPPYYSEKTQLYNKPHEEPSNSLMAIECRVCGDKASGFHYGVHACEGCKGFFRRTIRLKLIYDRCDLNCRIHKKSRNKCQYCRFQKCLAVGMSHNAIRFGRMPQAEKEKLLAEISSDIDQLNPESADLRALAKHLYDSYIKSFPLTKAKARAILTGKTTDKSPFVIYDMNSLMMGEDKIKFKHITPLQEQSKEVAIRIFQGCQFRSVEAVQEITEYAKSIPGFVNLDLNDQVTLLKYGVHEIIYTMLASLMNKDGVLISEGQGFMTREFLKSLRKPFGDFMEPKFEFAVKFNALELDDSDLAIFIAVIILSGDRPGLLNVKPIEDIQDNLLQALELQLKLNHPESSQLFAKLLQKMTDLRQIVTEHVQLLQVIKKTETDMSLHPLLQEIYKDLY

Assay [4] has the same target. Description: qHTS assay for small molecule antagonists of peroxisome proliferator-activated receptor gamma signaling (AID 588537; active means well fitted inhibition curve with a large enough effect in the signal ratio, with a control signal flat, not every such curve was filed as active; the % refers to the signal ratio;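 further: reporter cells co-stimulated with 50 nM rosiglitazone agonist during compound treatment; % of control where 0% means no effect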). The method, boiled down: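 Cell-based beta-lactamase assay; GW9662 served as the antagonist control. Stimulation used rosiglitazone, final 50 nM, 16 h, 37 C.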
Assay [5] in a line: qHTS assay for small molecule agonists of retinoid X receptor alpha signaling (AID 588544). The settings on record: HEK293T RXRa-UAS-bla, beta-lactamase reporter, 18 h; 530 nm emission.
Assay [6] has as its target Thyroid hormone receptor beta (Homo sapiens) (UniProt P10828). Description: qHTS assay for small molecule agonists of thyroid hormone receptor beta signaling (AID 588545; calls by dose curve;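 further: 0% = DMSO only and 100% = 10 nM T3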). The method, boiled down: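 TR-UAS-bla GripTite HEK 293 cells (2500/well, medium with 2% charcoal/dextran FBS) were treated in agonist mode for 18 h at 37 C, titrated. Beta-lactamase was read by CCF4 ratio after 2 h; normalized to 10 nM T3 (100%) and DMSO, Hill-fitted for EC50 and efficacy.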

Assay [7] can be described thus: qHTS assay for small molecule antagonists of retinoid X receptor alpha signaling (AID 588546; active means well fitted inhibition curve with a large enough effect in the signal ratio, with a control signal flat, not every such curve was filed as active; the % refers to the signal ratio;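 further: cells stimulated with 9-cis-retinoic acid as agonist; on the % scale 0 is the no-effect control and ±100 the full control effect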). Conditions: HEK293T RXRa-UAS-bla, beta-lactamase ratio, antagonist mode; measured here: W530 green channel, cytotoxicity proxy. A digest of the protocol:
(§1)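 Beta-lactamase reporter inhibition, read as CCF4 fluorescence ratio (ex 405, em 460/530 nm) after 2 h at RT. HEK293T UAS-bla cells, 2500/well, were stimulated with 9-cis-RA at 500 or 100 nM final alongside test compound for 18 h at 37 C.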

For assay [8], the target named is Retinoic acid receptor RXR-alpha (Homo sapiens) (UniProt P19793). The assay is described as above. Conditions: HEK293T RXRa-UAS-bla, beta-lactamase ratio, antagonist mode. The method, boiled down: as §1
Retinoic acid receptor RXR-alpha (Homo sapiens), sequence (P19793 whole entry, looked up): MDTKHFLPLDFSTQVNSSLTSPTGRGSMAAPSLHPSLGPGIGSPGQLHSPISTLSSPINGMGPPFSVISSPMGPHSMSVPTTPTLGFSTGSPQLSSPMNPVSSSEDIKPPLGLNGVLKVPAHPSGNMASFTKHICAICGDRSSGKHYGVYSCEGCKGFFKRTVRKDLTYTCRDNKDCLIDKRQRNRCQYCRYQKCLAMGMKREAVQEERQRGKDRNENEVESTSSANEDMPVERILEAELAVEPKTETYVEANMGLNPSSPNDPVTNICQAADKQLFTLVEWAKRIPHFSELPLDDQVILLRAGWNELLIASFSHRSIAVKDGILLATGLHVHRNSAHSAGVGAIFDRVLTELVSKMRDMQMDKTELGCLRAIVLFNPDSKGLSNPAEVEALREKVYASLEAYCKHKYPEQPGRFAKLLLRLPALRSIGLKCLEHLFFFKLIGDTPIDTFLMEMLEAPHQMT
The target in assay [9] is Thyroid hormone receptor beta (Homo sapiens) (UniProt P10828). Description: qHTS assay for small molecule antagonists of thyroid hormone receptor beta signaling (AID 588547; active means well fitted inhibition curve with a large enough effect in the signal ratio, with a control signal flat, not every such curve was filed as active; the % refers to the signal ratio;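 further: cells stimulated with 0.4 nM T3 agonist during compound exposure; series mostly up to about 77 µM; on the % scale 0 is the no-effect control and ±100 the full control effect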). Conditions: TR-UAS-bla HEK293, beta-lactamase ratio, antagonist mode, 18 h. The method, boiled down: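 Inhibition of T3-driven (0.4nM final) beta-lactamase reporter activity was measured over 0.59 nM to 92 uM compound after 18 h at 37 C. The cells were GripTite HEK293 TR-UAS-bla in charcoal/dextran-stripped serum, with CCF4 ratio read-out and IC50 from Hill fits.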
Thyroid hormone receptor beta (Homo sapiens), sequence (P10828 whole entry, looked up): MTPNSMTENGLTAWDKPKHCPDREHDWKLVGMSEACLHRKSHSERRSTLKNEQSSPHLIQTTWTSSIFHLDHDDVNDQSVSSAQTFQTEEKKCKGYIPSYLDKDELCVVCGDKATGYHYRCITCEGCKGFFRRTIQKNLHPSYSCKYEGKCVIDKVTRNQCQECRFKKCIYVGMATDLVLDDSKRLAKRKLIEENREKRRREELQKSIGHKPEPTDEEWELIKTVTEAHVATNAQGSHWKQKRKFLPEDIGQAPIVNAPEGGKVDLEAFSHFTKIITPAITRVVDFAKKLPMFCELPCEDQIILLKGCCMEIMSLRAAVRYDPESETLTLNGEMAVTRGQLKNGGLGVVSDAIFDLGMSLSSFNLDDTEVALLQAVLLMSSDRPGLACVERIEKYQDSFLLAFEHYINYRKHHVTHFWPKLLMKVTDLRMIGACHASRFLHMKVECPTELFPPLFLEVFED

In assay [10] the target is Voltage-gated inwardly rectifying potassium channel KCNH2 (Homo sapiens) (UniProt Q12809). Description: qHTS Assay for Small Molecule Inhibitors of the Human hERG Channel Activity (AID 588834).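 Further: top concentration of the series differs between compounds; on the % scale 0 is the no-effect control and ±100 the full control effect; lower thallium flux fluorescence means stronger hERG block; nearly all actives have a fitted effect of over 50% in size.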 The method, boiled down:
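Step 1: BacMam hERG transduction of U2OS, 4 hrs RT. Step 2: overnight 37 °C, plate 2000 cells/well, 4 hr. Step 3: FluxOR load, compound 10 min, stimulate, read fluorescence.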

Assay [11] in a line: S16 Schwann cell viability assay (CellTiter-Glo assay) (AID 624031).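 Further: cellular ATP luminescence as a viability measure; series mostly up to about 58 µM; plate controls were DMSO-treated cells for no effect and cell-free wells for full effect; nearly all actives have a fitted effect of over 70% in size.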 The method, boiled down:
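This viability control uses native rat S16 Schwann cells grown in DMEM plus 10% FBS. After a 24 h compound treatment at 37 °C, CellTiter-Glo luminescence reports ATP content, scaled against DMSO-treated and cell-free wells.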
(Cellular ATP, detected with luciferase, serves as a proxy for viable cell number.)

Assay [12] can be described thus: S16 Schwann cell PMP22 intronic element firefly luciferase assay (AID 624032).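 Further: series mostly up to about 58 µM; plate controls were DMSO for no effect and PTC124 positive control mean for full effect; nearly all actives have a fitted effect of over 30% in size.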 A digest of the protocol: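 Luciferase reporter of PMP22 intronic-element expression in stably transfected S16 rat Schwann cells, read by ONE-Glo luminescence after 24 h compound exposure at 37 C. Activity scaled between DMSO (0%) and positive-control PTC124; concentration-effect curves quality-classified.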

For assay [13], the target named is Bile acid receptor (Homo sapiens) (UniProt Q96RI1). Description: qHTS assay for small molecule antagonists of farnesoid X receptor signaling (AID 588526; calls by dose curve; further: on the % scale 0 is the no-effect control and ±100 the full control effect). The method, boiled down:
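Beta-lactamase reporter antagonist mode: HEK293T FXR-UAS-bla cells, titrated compound, CDCA stimulation, 16 h 37 C, CCF4 dye 2 h RT. Data normalized to CDCA 50 uM and DMSO; Hill-fit IC50.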

A short description of assay [14]: qHTS assay for small molecule antagonists of peroxisome proliferator-activated receptor delta signaling (AID 588535; active means well fitted inhibition curve with a large enough effect in the signal ratio, with a control signal flat, not every such curve was filed as active; the % refers to the signal ratio;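 on max response: cells co-treated with a PPAR-delta agonist as stimulator during compound exposure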). The settings on record: HEK293T PPARd-UAS-bla, beta-lactamase FRET ratio, 18 h; 460 nm channel. A digest of the protocol: (§2)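 Antagonist-mode qHTS using GeneBLAzer PPAR-delta-UAS-bla HEK293T cells; compound exposure 18 hrs at 37 C over a titration. Ratiometric CCF4 fluorescence at 460/530 nm; concentration-response points fitted to the Hill equation.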

Assay [15] deals with Peroxisome proliferator-activated receptor delta (Homo sapiens) (UniProt Q03181). Described as above. The method, boiled down:
as §2

The target in assay [16] is Vitamin D3 receptor (Homo sapiens) (UniProt P11473). Description: qHTS assay for small molecule antagonists of vitamin D receptor signaling (AID 588541; calls by dose curve). A digest of the protocol: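 Antagonist-mode beta-lactamase reporter assay: HEK293T VDR-UAS-bla cells were exposed to titrated compound alongside 1-alpha,25-dihydroxyvitamin D3 at 3 nM final for 16 h. Values were normalized to the 50 nM agonist control and DMSO basal, with IC50 and efficacy from Hill equation fits.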
Vitamin D3 receptor (Homo sapiens), sequence (P11473 whole entry, looked up): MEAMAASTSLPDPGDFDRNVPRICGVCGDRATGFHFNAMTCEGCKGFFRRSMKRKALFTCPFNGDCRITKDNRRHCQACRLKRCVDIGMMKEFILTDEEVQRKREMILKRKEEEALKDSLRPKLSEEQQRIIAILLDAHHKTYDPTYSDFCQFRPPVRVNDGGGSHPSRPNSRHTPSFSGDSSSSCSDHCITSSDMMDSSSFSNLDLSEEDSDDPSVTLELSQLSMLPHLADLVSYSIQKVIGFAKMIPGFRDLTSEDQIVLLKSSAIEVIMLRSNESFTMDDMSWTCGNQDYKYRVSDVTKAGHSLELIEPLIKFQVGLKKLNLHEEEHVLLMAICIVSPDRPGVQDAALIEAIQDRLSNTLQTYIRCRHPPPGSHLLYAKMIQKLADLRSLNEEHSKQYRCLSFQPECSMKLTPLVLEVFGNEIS

Assay [17] shares this target. Description: qHTS assay for small molecule agonists of vitamin D receptor signaling (AID 588543; calls by dose curve). The method, boiled down:
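Reporter cells (HEK293T, VDR-UAS-bla) were seeded in medium with 2% charcoal-stripped serum and incubated 5 h, then compounds in concentration series were added for 16 h at 37 °C. Stimulation was scaled between DMSO basal and 50 nM 1α,25-dihydroxyvitamin D3.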

Assay [18] addresses Luciferin 4-monooxygenase (Photinus pyralis) (UniProt P08659). Description: Biochemical firefly luciferase enzyme assay for NPC (AID 624030).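 Further: purified P. pyralis luciferase at 10 nM with luciferin and ATP substrate; series mostly up to about 59 µM; 0% = DMSO and -100% = full luciferase inhibition by PTC124 control; nearly all actives have a fitted effect of over 70% in size.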 The method, boiled down:
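Direct inhibition of firefly luciferase enzyme (10 nM final, 50 mM Tris Acetate) assessed by luminescence within 5 minutes. Percent activity scaled between DMSO and PTC124 positive control, with concentration-effect curves classified by fit quality and response.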

Several values for one entry are separate records, joined by “and”; a condition that tells them apart may be missing. Identical values can stand only once. Results filed as inconclusive are left out. Activity calls are given as the source filed them. Unless noted, the call rests on the fitted dose curve; in most records, active means well fitted curve in the direction sought with a large enough effect; inconclusive means small, poorly fitted or top-dose-only effect, or another doubt; inactive means no such curve, though single readings can be large; an effect the other way counts as inactive or inconclusive.

Bile acid receptor (Homo sapiens), sequence (Q96RI1 whole entry, looked up): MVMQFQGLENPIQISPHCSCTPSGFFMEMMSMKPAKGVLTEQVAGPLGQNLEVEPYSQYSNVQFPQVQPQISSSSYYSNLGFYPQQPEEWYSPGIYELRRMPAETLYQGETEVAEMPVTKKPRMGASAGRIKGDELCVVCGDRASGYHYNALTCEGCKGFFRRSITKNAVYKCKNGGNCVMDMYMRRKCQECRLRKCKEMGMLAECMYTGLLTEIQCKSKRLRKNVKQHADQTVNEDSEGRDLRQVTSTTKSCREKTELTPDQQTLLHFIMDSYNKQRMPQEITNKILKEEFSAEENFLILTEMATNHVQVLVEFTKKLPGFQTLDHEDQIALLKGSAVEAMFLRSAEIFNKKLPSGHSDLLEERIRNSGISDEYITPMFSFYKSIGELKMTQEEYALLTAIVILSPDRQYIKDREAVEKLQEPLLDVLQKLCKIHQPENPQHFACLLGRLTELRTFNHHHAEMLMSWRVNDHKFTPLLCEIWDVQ
Voltage-gated inwardly rectifying potassium channel KCNH2 (Homo sapiens), sequence (Q12809 whole entry, looked up): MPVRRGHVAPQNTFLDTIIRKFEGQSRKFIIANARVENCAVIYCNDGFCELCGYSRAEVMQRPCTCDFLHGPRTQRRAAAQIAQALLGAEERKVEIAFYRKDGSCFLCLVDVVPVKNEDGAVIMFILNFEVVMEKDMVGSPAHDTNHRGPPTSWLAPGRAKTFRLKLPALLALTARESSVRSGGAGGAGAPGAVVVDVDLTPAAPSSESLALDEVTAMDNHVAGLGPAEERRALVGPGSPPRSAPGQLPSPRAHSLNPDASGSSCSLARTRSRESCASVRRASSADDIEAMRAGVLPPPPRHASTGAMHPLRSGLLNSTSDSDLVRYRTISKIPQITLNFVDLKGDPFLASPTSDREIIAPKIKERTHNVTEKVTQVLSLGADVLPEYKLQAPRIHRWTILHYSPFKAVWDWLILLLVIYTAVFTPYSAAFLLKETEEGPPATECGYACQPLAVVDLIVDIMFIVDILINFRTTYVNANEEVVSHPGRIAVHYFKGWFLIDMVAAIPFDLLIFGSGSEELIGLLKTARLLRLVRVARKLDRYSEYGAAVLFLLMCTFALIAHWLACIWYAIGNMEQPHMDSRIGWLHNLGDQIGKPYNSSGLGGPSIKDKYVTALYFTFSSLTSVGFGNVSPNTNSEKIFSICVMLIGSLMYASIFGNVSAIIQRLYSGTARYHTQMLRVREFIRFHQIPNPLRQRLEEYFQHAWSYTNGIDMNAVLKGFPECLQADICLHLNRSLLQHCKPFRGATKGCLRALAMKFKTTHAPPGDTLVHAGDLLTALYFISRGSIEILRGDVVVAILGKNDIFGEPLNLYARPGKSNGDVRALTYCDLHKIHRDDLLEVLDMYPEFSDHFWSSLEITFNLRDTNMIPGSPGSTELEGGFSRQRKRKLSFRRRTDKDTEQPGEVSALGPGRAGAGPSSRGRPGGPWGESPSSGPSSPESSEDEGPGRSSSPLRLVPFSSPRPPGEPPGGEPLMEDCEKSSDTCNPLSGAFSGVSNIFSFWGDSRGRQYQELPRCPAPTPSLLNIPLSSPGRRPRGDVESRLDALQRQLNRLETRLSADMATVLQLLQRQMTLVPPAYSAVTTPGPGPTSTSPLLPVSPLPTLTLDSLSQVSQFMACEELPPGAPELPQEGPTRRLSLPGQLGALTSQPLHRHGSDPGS
Peroxisome proliferator-activated receptor delta (Homo sapiens), sequence (Q03181 whole entry, looked up): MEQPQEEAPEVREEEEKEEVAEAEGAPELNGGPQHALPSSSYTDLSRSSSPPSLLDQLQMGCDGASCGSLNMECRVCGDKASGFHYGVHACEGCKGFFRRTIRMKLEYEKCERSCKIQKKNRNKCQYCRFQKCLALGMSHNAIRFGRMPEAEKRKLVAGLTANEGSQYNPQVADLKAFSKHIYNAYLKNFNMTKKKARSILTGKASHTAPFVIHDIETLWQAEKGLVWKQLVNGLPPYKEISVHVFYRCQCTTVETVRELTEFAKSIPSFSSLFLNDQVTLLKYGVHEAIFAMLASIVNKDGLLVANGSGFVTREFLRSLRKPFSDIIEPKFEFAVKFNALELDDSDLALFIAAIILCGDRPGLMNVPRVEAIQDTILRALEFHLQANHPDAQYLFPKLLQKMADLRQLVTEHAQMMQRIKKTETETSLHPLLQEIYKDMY

Consider `CC(=O)Nc1ccc(C(=O)O)cc1`, for which the activation in assay [1] was -0.936% (inactive). For the same compound, the call in [2], in [3], in assay [4], in assay [6] and in assay [11] was inactive. The max response in assay [5] is -5.85%; in assay [7] it was -6.58%; in assay [8] it was 1.7% (inactive). Besides, in assay [9], the activity change % (negative = inhibition) was 2.92% (inactive). The Potency entry in assay [10] and in [12] was “inactive” throughout.
In the case of `NC(=O)NC1NC(=O)NC1=O` (stereo unspecified), the Potency result in assay [10] was “inactive”.
As for `CCCCCCCC(=O)OCC(COC(=O)CCCCCCC)OC(=O)CCCCCCC`, the outcome in assay [13], in assay [2], in [15], in [3], in assay [16] and in [17] was inactive. In addition, the compound was called inactive in assay [6] and in assay [11]. For the same compound, the activation in assay [1] was 2.19% (inactive). In addition, the max response was 17.8% in assay [14], -2.18% in [5], -12.4% in [7] and 4.61% (inactive) in [8]. Besides, the activity change % (negative = inhibition) in assay [9] is -4.42% (inactive). In [12], the Potency result is “inactive”.
Regarding `O=C(c1ccccc1)C(O)c1ccccc1` (stereo unspecified), the activation in assay [1] was 2.68% (inactive) and -5.31% (inactive). Further, the compound was classed as inactive in [2], in assay [15], in assay [3], in [4], in [16] and in assay [17]. Besides, the compound was called inactive in [6] and in assay [11]. Besides, the max response was -5.59% and -16% in [14]; 1.82% and 5.17% in [5]; -8.34% in [7]; 0.509% (inactive) in assay [8]. In assay [9], the activity change % (negative = inhibition) was 7.64% (inactive) and -3.28% (inactive). Moreover, the Potency entry in assay [10], in assay [18] and in assay [12] was “inactive” throughout.
For the compound `Cc1cc(C)nc(NS(=O)(=O)c2ccc(N)cc2)n1`, the call in assay [13], in assay [2], in assay [15], in [3], in [6] and in [11] was inactive. Further, the activation in assay [1] is 5.22% (inactive) and 0.742% (inactive). Besides, the max response in [14] was 18.4% and -14.9%; in assay [5] it was -3.23% and 6.31%; in assay [7], 1.53% and -6.64%; in [8] it was -0.622% (inactive) and -18.2% (inactive). Further, the activity change % (negative = inhibition) in assay [9] was -2.95% (inactive) and 11.9% (inactive). Also, the Potency result in assay [18] and in [12] was “inactive” throughout.
`O=C(OOC(=O)c1ccccc1)c1ccccc1`: in [1], the activation is 6.15% (inactive). Besides, the result in [2], in [3], in [4], in [6] and in [11] was inactive. Also, the max response in assay [5] is -15.8%; in [7] it was -16.7%; in assay [8], 10.6% (inactive). For the same compound, the Potency result in assay [10] and in [12] was “inactive” in each case.
Turning to `O=C1c2cccc(O)c2C(=O)c2c(O)cccc21`, the result in assay [4], in assay [17] and in assay [11] was inactive. Moreover, in [9], the activity change % (negative = inhibition) was -11.3% (inactive). In addition, the Potency result in [10] and in assay [18] was “inactive” throughout.
As for `CC(=O)Nc1cccc(O)c1`, the compound was called inactive in assay [3], in [6] and in [11]. For the same compound, the results for the max response in assay [5], in assay [7] and in assay [8] were 11%, -5.06% and 5.72% (inactive), respectively. Moreover, the activity change % (negative = inhibition) in assay [9] is 8.82% (inactive). Further, the Potency entry in [12] was “inactive”.
For the compound `CCCCCCCCCCCCCCCCCCO`, the activation in assay [1] was -8.91% (inactive). Further, the call in assay [2], in assay [15], in assay [3], in assay [4], in assay [16] and in [17] was inactive. Besides, the result in assay [6] and in assay [11] was inactive. The max response is 2.82% in assay [14], -0.452% in assay [5], 4.76% in assay [7] and 3.77% (inactive) in assay [8]. Further, the activity change % (negative = inhibition) in [9] was 3.9% (inactive). For the same compound, the Potency entry in [10] and in assay [18] was “inactive” each time.
Regarding `CC(C)c1cc2c(cc1S(=O)(=O)O)[C@@]1(C)CCC[C@@](C)(C(=O)O)[C@@H]1CC2`, the Potency result in assay [10] and in assay [18] was “inactive” each time. Besides, the compound was classed as inactive in [11].
On to `Cc1onc(-c2ccccc2)c1-c1ccc(S(N)(=O)=O)cc1`, for which the Potency entry in [10] and in [18] was “inactive” each time. Also, in [11], the compound was called inactive.

The record behind these values is PubChem BioAssay (NCATS).
